Data reported in PubChem BioAssay (NCI).
The panel holds about 83,000 compounds, 20% with a hit somewhere; the sample as a whole holds those more often.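 In brief: 96-well plates, 48 h treatment, single concentration, percent growth endpoint.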 Values without a mark were called inactive. Activity calls are given as the source filed them. Rule for the calls: active = growth percent below 10; inactive = the rest.

Tests used:
Experiment in all cases: NCI-60 one-dose screen, 48 h (100 = growth as untreated, 0 = no growth, -100 = all killed)
Conditions in all cases: 10 µM unless noted
HCT-15 colon = tested on: HCT-15 colon
HT29 colon = tested on: HT29 colon
SNB-75 CNS = tested on: SNB-75 CNS
SNB-19 CNS = tested on: SNB-19 CNS
U251 CNS = tested on: U251 CNS
PC-3 prostate = tested on: PC-3 prostate
SK-MEL-5 melanoma = tested on: SK-MEL-5 melanoma
UACC-62 melanoma = tested on: UACC-62 melanoma
LOX IMVI melanoma = tested on: LOX IMVI melanoma
SK-MEL-28 melanoma = tested on: SK-MEL-28 melanoma
SK-MEL-2 melanoma = tested on: SK-MEL-2 melanoma
EKVX NSCLC = tested on: EKVX NSCLC
SN12C renal = tested on: SN12C renal
UO-31 renal = tested on: UO-31 renal
TK-10 renal = tested on: TK-10 renal
ACHN renal = tested on: ACHN renal
CAKI-1 renal = tested on: CAKI-1 renal
A498 renal = tested on: A498 renal
CCRF-CEM leukemia = tested on: CCRF-CEM leukemia
MOLT-4 leukemia = tested on: MOLT-4 leukemia

Structure (SMILES) | growth (HCT-15 colon) | growth (HT29 colon) | growth (SNB-75 CNS) | growth (SNB-19 CNS) | growth (U251 CNS) [%] | growth (PC-3 prostate) [%] | growth (SK-MEL-5 melanoma) | growth (UACC-62 melanoma) | growth (LOX IMVI melanoma) | growth (SK-MEL-28 melanoma) [%] | growth (SK-MEL-2 melanoma) | growth (EKVX NSCLC) [%] | growth (SN12C renal) [%] | growth (UO-31 renal) | growth (TK-10 renal) [%] | growth (ACHN renal) | growth (CAKI-1 renal) | growth (A498 renal) | growth (CCRF-CEM leukemia) | growth (MOLT-4 leukemia)
C=CCn1c(SCC(=O)Nc2ccc(C(=O)/C=C/c3ccc(Cl)cc3)cc2)nnc1-c1ccc(Br)cc1 | 81.2% | 67.5% | 75.6% | 77.8% | 79.5 | 68 | 82.7% | 71% | 77.7% | 105 | 76.4% | 101 | 80.3 | 67.9% | 83.3 | 78.3% | 74.5% | 74.6% | 79.7% | 63.1%
O=C1C(Cl)=C(NCCCCCCNC2=C(Cl)C(=O)c3ccccc3C2=O)C(=O)c2ccccc21 | 63.3% | 98.7% | 117% | 96.3% | 89.9 | 82.2 | 53.2% | 83.5% | 36.3% | 111 | 84.5% | 91.9 | 83.6 | 83.9% | 109 | 104% | 97.8% | 72.9% | 97.3% | 82.4%
O=C1/C(=C\c2ccc3nccnc3c2)SC(=S)N1CCc1ccc(O)cc1 | 78.3% | 112% | 66% | 94% | 99.3 | 89.7 | 98.7% | 84.5% | 79.4% | 103 | 97.1% | 100 | 86.9 | 49.7% | 67.8 | 94% | 78.9% | 83.1% | 79% | 106%
COc1ccc(-c2cc(-c3ccc(Cl)cc3)c(C#N)c(=O)n2Cc2ccc(C(=O)Nc3ccccc3N)cc2)cc1 | 68.2% | 107% | 55.9% | 80.2% | 88.7 | 79.6 | 80.9% | 49.5% | 69.3% | 70 | 79.3% | 82.1 | 79.1 | 40.5% | 140 | 96.5% | 55.8% | 84% | 42.6% | 66.2%
NC(=O)c1ccc(-c2c3ccccc3cc3c2ccc2ccccc23)cc1 | 28.3% | -19.4% (active) | 42.5% | 60.9% | 42.5 | 54.4 | 40.8% | 33.4% | 33.3% | 60 | 43.7% | 67.7 | 72.9 | 57.5% | 70.2 | 57.2% | 61.7% | 70% | 37.8% | 40.5%
c1ccc(-c2oc(-c3ccccc3)c(CN3CCCCC3)c2CN2CCCCC2)cc1 | 19.4% | 10.9% | 55.6% | 44.5% | 25.2 | 19.6 | -87% (active) | 37.6% | 22.3% | 10.1 | 48.4% | 41 | 31.2 | 18.5% | 42.2 | 44.9% | 38.1% | 17.5% | 24.1% | 15.2%
CC(=O)Oc1ccc(N2C(=O)C(Cl)=C(Nc3cccc(C(F)(F)F)c3)C2=O)cc1 | 84% | 104% | 95.1% | 93% | 97.4 | 96.3 | 105% | 87.8% | 88.7% | 101 | 88% | 103 | 93 | 84.2% | 94.9 | 95% | 92% | 92% | 77.4% | 85.9%
COC1=CC(c2ccc[nH]2)=N/C1=C\c1[nH]c(C)c(CC(=O)NCc2ccccc2)c1C | -26% (active) | 15.1% | 58.3% | -1.25% (active) | 18.7 | 12 | -64% (active) | -30.5% (active) | -76.1% (active) | 22.1 | 16.7% | 21.1 | 29.1 | -17.4% (active) | 24.9 | 8.33% (active) | 1.97% (active) | -5.8% (active) | 22.4% | 3.45% (active)
COc1cc2cc(NCc3cccc(Cl)c3)nc(C)c2cc1OC | 48.2% | 3.17% (active) | 65.9% | 48.8% | 31.1 | 50.1 | 43.4% | 14.4% | 0.852% (active) | 33.3 | 38.6% | 60 | 44.6 | 36% | 45.9 | 43.5% | 52% | 7.63% (active) | 27.5% | 30.4%
O=C(Nc1ccc(Oc2cccc(Cl)c2)c(Cl)c1)c1cccnc1 | 36.8% | 8.57% (active) | -23.2% (active) | 41.3% | 23.9 | 14.9 | 14.5% | 37.6% | 51.7% | 63.8 | 44.1% | 50.9 | 43.4 | 44.1% | 59.8 | 41.7% | 30.6% | -3.1% (active) | 17.5% | 37.4%
Nc1nc(N)c(-c2ccc(Cl)c(Cl)c2)c(CBr)n1 | 43% | 34.2% | 95% | 94% | 65.4 | 65.2 | 62.6% | 57% | 34.9% | 103 | 87.6% | 85.3 | 79.2 | 88.7% | 83.6 | 68.4% | 82.3% | 89.9% | 55.8% | 61.3%
CN1CCN(c2cc(Nc3cc(C4CC4)[nH]n3)nc(Nc3ccc(CC(=O)NCc4cccc(F)c4)cc3)n2)CC1 | 56.5% | 8.1% (active) | -56% (active) | 40% | 26 | 47.4 | 68.6% | 32.7% | -28.4% (active) | 25.8 | 48.9% | 50.3 | 23.5 | 36.8% | 34.5 | 45.9% | 5.36% (active) | -28.7% (active) | 36.8% | 16%
Nc1c(C(=O)Nc2ccccc2C(F)(F)F)sc2nc3c(cc12)CCC3 | 97.3% | 94.3% | 97.4% | 98.4% | 93.9 | 100 | 98.6% | 81% | 110% | 94.5 | 102% | 97.1 | 101 | 98% | 89.9 | 99.6% | 101% | 95.1% | 101% | 88.1%
Cc1ccc(C2=Nc3c(N)ncnc3NC(c3cccc(Nc4ccnc5cc(C(F)(F)F)ccc45)c3)C2)cc1 (stereo not given) | 6.14% (active) | 5.98% (active) | 21.7% | 43.6% | 31.1 | 16.1 | 12.1% | 48.7% | 26.7% | 52.3 | -11.1% (active) | 25.2 | 50 | 26.4% | 64.7 | 58.1% | 21% | 47.8% | 4.56% (active) | -2.37% (active)
Fc1cccc(Oc2ccc(Nc3ncnc4ccc(OCCCN5CCOCC5)cc34)cc2Cl)c1 | 10.8% | 18.2% | 77.2% | 63.3% | 47.4 | 63.8 | 32.3% | 71.6% | 21.6% | 68.4 | 93.3% | 20.7 | 82.9 | 30.4% | 26.4 | 32.3% | 30.4% | -4.84% (active) | 58.8% | 53.9%
Cc1ccc(NC(=O)Cn2cc(CN3CCN(c4ccnc5cc(Cl)ccc45)CC3)nn2)cc1 | 84.7% | 105% | 70.7% | 89.2% | 89.4 | 63.1 | 77.7% | 77.7% | 82.4% | 104 | 114% | 80.7 | 93.9 | 62.7% | 95.4 | 81.1% | 73.1% | 88% | -31.6% (active) | -15.7% (active)
